Bioassay records deposited in PubChem BioAssay by National Center for Advancing Translational Sciences (NCATS).
An excerpt weighted towards active compounds, which were near 3.3% of everything screened.
Sm TGR inh: qHTS Assay for the Inhibitors of Schistosoma Mansoni Peroxiredoxins; Potency, µM (titrated, usually from 114 µM), most hits filed as inhibitors; Schistosoma mansoni thioredoxin glutathione reductase (TGR), Q962Y6; AID 485364, 2010; purified TGR, DTNB reduction, TNB absorbance 405 nm; actives 3% (n = 360,000); also: nearly all actives have a fitted effect of over 60% in size
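First, TGR (20 nM dispensed) and NADPH were mixed with compound. Second, a 15 min room-temperature incubation followed. Third, further NADPH and then DTNB were added to start the reaction. Finally, TNB absorbance was monitored kinetically.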
AmpC detergent: qHTS Inhibitors of AmpC Beta-Lactamase (assay with detergent); actives 0.041% (n = 370,000); AID 485294, 2010; AmpC hydrolysis of nitrocefin, absorbance 480 nm, 0.01% Triton; Potency, µM (doses to about 114 µM), usual class: inhibitors; also: nearly all actives have a fitted effect of over 25% in size
Target sequence (P00811 whole entry, looked up): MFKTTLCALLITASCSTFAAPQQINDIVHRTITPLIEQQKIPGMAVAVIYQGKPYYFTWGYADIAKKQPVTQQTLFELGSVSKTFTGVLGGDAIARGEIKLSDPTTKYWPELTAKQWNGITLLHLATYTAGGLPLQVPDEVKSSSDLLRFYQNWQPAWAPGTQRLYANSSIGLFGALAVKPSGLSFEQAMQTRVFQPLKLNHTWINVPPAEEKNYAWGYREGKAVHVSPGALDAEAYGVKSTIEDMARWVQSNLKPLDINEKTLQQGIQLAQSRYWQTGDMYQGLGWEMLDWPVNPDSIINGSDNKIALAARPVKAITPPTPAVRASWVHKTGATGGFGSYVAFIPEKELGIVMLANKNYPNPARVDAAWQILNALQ
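AmpC (5.3 nM in the dispensed reagent) in 20 mM phosphate pH 7.0 with 0.01% (detergent screen) or 0.0001% Triton X-100 was preincubated with compounds for 15 min at room temperature. Nitrocefin was then added from an 800 uM solution, and hydrolysis was followed at 480 nm.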
AmpC inh no detg: qHTS Inhibitors of AmpC Beta-Lactamase (assay without detergent); P00811; AmpC nitrocefin hydrolysis, absorbance 480 nm, 0.0001% Triton; Potency, µM (top dose mostly 57.1 µM), usual class: inhibitors; actives 0.52% (n = 330,000); also: nearly all actives have a fitted effect of over 20% in size
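20 mM phosphate pH 7.0 + 0.01% (detergent screen) or 0.0001% Triton X-100; 5.3 nM AmpC reagent; cpd preinc 15 min RT; nitrocefin (800 uM stock) to start; A480 q20 s × 4 min; Activity was normalised to no-enzyme and no-compound control wells.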
Of the large screens only hits and unclear results are named; the others gave an inactive call. Calls follow the shape of the dose curve; as a rule, active = well fitted curve in the direction sought with a large enough effect; inconclusive = small, poorly fitted or top-dose-only effect, or another doubt; inactive = no such curve, though single readings can be large; an effect the other way counts as inactive or inconclusive.

Cc1ccccc1CC1(CO)CCCN(Cc2ccccc2Cl)C1 (stereo not given)	Sm TGR inh 25.1µM, AmpC detergent inconclusive
CCn1ncc(Br)c1C(=O)NC(C)c1ccccc1 (stereo not given)	none
COC(=O)c1sc(S(=O)(=O)NC(C)C(=O)O)c(C(=O)OC)c1C (stereo not given)	none
Cc1ccc(S(=O)(=O)N2CCCc3cc(NS(=O)(=O)c4ccc(F)c(C)c4)ccc32)cc1	none (no result: AmpC inh no detg)
Cc1[nH]c2ccccc2c1SCC(=O)N1CCCCC1	none
CC(/C=N/n1c(-c2ccc(C)cc2)n[nH]c1=S)=C\c1ccco1	none
O=C(/C(=C(\[O-])c1ccccc1)[n+]1ccc2ccccc2c1)c1ccc([N+](=O)[O-])cc1	none
CCOc1ccc(S(=O)(=O)NCc2ccc(OC)cc2)c2cccnc12	AmpC detergent inconclusive
C=CCc1cccc2cc(C(=O)NNC(=O)c3ccncc3)c(=O)oc12	none
CC(=O)c1cccc(NC(=S)NC(=O)c2cccc(Cl)c2)c1	Sm TGR inh 39.8µM
COC(=O)C(O)(c1ccc(NC(=S)NC(=O)c2ccccc2)cc1)C(F)(F)F (stereo not given)	Sm TGR inh 28.2µM
CCN(c1ccc(C)cc1C)S(=O)(=O)c1nnc(NC(=O)c2ccco2)s1	Sm TGR inh 50.1µM
NC1=NC(=O)/C(=C/c2ccc(Br)cc2)S1	none
Cc1ccc(S(=O)(=O)NC(C)CCc2ccccc2)cc1C(N)=O (stereo not given)	none
C#CC[N+]1(CC#Cc2ccc(C#CC[N+]3(CC#C)CCOCC3)cc2)CCOCC1	none
O=C(NCC(c1cccs1)S(=O)(=O)c1cccs1)c1ccc(F)c(F)c1 (stereo not given)	Sm TGR inh inconclusive (no result: AmpC inh no detg)
CC(C)c1ccc(S(=O)(=O)NCc2nc3cccnc3n2Cc2ccc(F)cc2)cc1	none (no result: AmpC inh no detg)
Cc1cccc(-c2nn(-c3ccccc3)cc2C(=O)NCC(c2cccs2)N2CCOCC2)c1 (stereo not given)	AmpC detergent inconclusive
CCc1nn(C(CC)C(=O)NCc2ccc(OC)c(OC)c2)c(=O)c2cc3oc(C)cc3n12 (stereo not given)	none (no result: AmpC inh no detg)
CCCn1c(=O)[nH]c(=O)c2c1nc(-c1cccs1)n2CCOC	none
Cc1ccc(/C=[N+](/C)[O-])cc1	AmpC detergent inconclusive
Cc1ncoc1C(=O)Nc1ccccc1-c1ccccc1	Sm TGR inh 1µM, AmpC detergent inconclusive
Cc1ccc(-n2nc(C)c3c2NC2=C(C(=O)CC(C)(C)C2)C3c2ccccc2OCC(=O)O)cc1 (stereo not given)	none
Cc1[nH]c2ccccc2c1C(O)c1ccncc1 (stereo not given)	Sm TGR inh 25.1µM
NCCCn1cnc2ccccc21	Sm TGR inh 35µM, AmpC detergent inconclusive
NS(=O)(=O)c1ccc(-c2ccc(C=O)o2)cc1	none
CC(/C=N/n1c(-c2ccncc2)n[nH]c1=S)=C\c1ccco1	Sm TGR inh 32µM
Cc1nc(C/C(=N\Nc2ccccc2)c2ccc(O)cc2O)cs1	Sm TGR inh inconclusive
CC(C)c1ccc(C(=O)NC(=S)Nc2ccc3[nH]c(=O)[nH]c3c2)cc1	AmpC inh no detg 8.91µM
CC(C)(C)c1nc(CN2CCOCC2)cc(CN2CCOCC2)c1O	AmpC detergent inconclusive
CN(C)CCNC(=O)C(=O)NCC(c1ccc2c(c1)OCO2)N1CCN(c2ccc(F)cc2)CC1 (stereo not given)	none
Cc1ccc(-c2nc3ncccn3c2NC2CCCC2)o1	none
O=P(/C(=N/O)N1CCCCC1)(N1CCOCC1)N1CCOCC1	none
Cc1ccc2[nH]cc(CCNC(=O)c3ccco3)c2c1	none
Cc1ccc(-c2nc(CN3CCCCC3)cc(CN3CCCCC3)c2O)cc1	Sm TGR inh 20µM
O=C(Nc1cc(Sc2ccccn2)cc([N+](=O)[O-])c1)c1ccc(Cl)cc1	AmpC inh no detg 31.6µM
COc1ccc(C(=O)Nc2cc(C(=O)c3ccccc3)c(C)oc2=O)cc1	Sm TGR inh 6.31µM
Cc1ccc2occ(C(c3nnnn3C3CCCC3)N3CCN(C(=O)c4ccco4)CC3)c(=O)c2c1 (stereo not given)	Sm TGR inh 18µM
CC(=O)c1cc2c(cc1NC(=O)CCC1CCCC1)OCO2	none
CCC(C(=O)N1CCOCC1)n1nc(C)n2c(cc3cc(C)ccc32)c1=O (stereo not given)	none
CCOc1ccc(N=CC2=C(O)CC(c3ccco3)CC2=O)cc1 (stereo not given)	none
CCn1ncc(Cl)c1C(=O)NC(C)c1ccccc1 (stereo not given)	AmpC inh no detg 0.35µM
CCC(C)(C)n1nnnc1C(c1cc2cc(C)cc(C)c2[nH]c1=O)N1CCCC1 (stereo not given)	Sm TGR inh 22µM
CCCS(=O)(=O)c1ncc(Cl)c(C(=O)N2CCN(c3ccc(OC)cc3)CC2)n1	Sm TGR inh 11µM (no result: AmpC inh no detg)
O=P(/C(=N/O)Sc1ccccc1)(N1CCOCC1)N1CCOCC1	Sm TGR inh 13µM
CCc1ccc(NC(=O)C(=O)NCC(c2ccc3c(c2)OCO3)N2CCOCC2)cc1 (stereo not given)	none (no result: AmpC inh no detg)
C(=C\c1ccco1)/C=N/n1cnnc1	Sm TGR inh 28µM, AmpC detergent inconclusive
Cc1cc(Nc2c(C)n(C)n(-c3ccccc3)c2=O)n2c(nc3cc(F)c(F)cc32)c1C#N	Sm TGR inh 8.91µM
Cc1cccc(N(C)S(=O)(=O)c2nnc(NC(=O)c3ccco3)s2)c1	none
Cc1csc(=O)n1CC(=O)OCc1nnc(-c2ccc([N+](=O)[O-])cc2)o1	none
COCCc1nn2c(=O)cc(COC(=O)c3ccccc3C)nc2s1	none (no result: AmpC inh no detg)
C/C(=N\NC(=O)CC#N)C1COc2ccccc2O1 (stereo not given)	none
COc1ccc(/C(N)=N/OC(=O)C2CCCCC2)cc1	Sm TGR inh 89µM
COc1ccccc1N1CCN(C2CC(=O)N(c3ccc(Cl)cc3)C2=O)CC1 (stereo not given)	none
O=C1NC(=O)C(=Cc2ccc(-c3ccc(S(=O)(=O)N4CCOCC4)cc3)o2)C(=O)N1	Sm TGR inh inconclusive
Cc1ccn2c(Nc3ccc(F)cc3)c(-c3ccc(C)o3)nc2c1	none (no result: AmpC inh no detg)
O=C(CSC1CS(=O)(=O)c2cc([N+](=O)[O-])ccc21)NNC(=O)c1ccc(Cl)cc1 (stereo not given)	Sm TGR inh 15.8µM
COc1ccccc1C(c1nnnn1C(C)(C)C)N1CCN(C(=O)c2ccco2)CC1 (stereo not given)	none
Cc1nc(S(=O)(=O)c2ccc(Cl)cc2)c(NCc2ccccc2)o1	Sm TGR inh 40µM, AmpC detergent 56µM
O=C(Nc1ccc(NC(=O)N2CCN(c3ccccc3O)CC2)cc1)N1CCN(c2ccccc2O)CC1	AmpC detergent inconclusive
Cc1cc(Nc2ccc(O)cc2)n2c(nc3ccccc32)c1C#N	none
